# Records with an inconclusive call do not appear. Values without a mark were called inactive. The call rests on the fitted dose curve; in most records, active means well fitted activation curve with a large enough effect in the signal ratio in the repeat runs (not every such curve was filed as active); inconclusive means weak or mixed curves, or effect the other way; inactive means no such curve, though single readings can be large or run the other way; the % refers to the signal ratio.
# Molecular target: Peroxisome proliferator-activated receptor gamma (Homo sapiens) (UniProt P37231)
# Sequence (P37231 whole entry, looked up): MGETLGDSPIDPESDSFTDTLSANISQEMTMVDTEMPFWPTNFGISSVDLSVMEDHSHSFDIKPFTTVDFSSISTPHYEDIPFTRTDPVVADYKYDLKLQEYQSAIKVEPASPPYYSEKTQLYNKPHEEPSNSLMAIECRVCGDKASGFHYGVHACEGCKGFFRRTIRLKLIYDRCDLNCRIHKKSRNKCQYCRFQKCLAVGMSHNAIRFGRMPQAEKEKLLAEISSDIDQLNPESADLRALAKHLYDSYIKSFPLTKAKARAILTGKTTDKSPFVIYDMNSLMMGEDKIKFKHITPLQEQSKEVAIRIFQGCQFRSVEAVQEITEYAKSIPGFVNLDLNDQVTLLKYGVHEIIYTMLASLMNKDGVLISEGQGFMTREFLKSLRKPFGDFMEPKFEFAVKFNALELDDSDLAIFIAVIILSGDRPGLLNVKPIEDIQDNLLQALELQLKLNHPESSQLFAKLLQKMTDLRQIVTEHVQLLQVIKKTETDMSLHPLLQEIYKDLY
# Test: qHTS assay to identify small molecule agonists of the peroxisome proliferator-activated receptor gamma (PPARg) signaling pathway (AID 743094)
# Conditions: HEK293H PPARg-UAS-bla, beta-lactamase FRET ratio, 17 h; series mostly up to 57 µM; activation: at the top concentration
# How it was run: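 Quantitative HTS agonist mode: stable HEK293H line with UAS-beta-lactamase reporter under PPARg control, 17 h compound exposure at 37C, fluorescence after 1 h FRET substrate loading at room temperature.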
# On the % scale 0 is the no-effect control and ±100 the full control effect.
row,Compound,activation [%]
1,CC(CC(c1ccccc1)c1ccccc1)NC(C)(C)C (centres undefined),-8.66
2,CCC(=O)OCC(=O)[C@@]1(OC(=O)CC)[C@@H](C)C[C@H]2[C@@H]3CCC4=CC(=O)C=C[C@]4(C)[C@@]3(F)[C@@H](O)C[C@@]21C,-0.596
3,CCOC(=O)CN[C@@H](C(=O)N1CC[C@H]1C(=O)NCc1ccc(/C(N)=N/O)cc1)C1CCCCC1,-2.59
4,CN1CCN(C2=Nc3ccccc3Cc3ccccc32)CC1,-5.63
5,CC(CN1c2ccccc2Sc2ccc(S(=O)(=O)N(C)C)cc21)N(C)C (centres undefined),-5.49
6,CC(C)(C)C1(O)CCN2CC3c4ccccc4CCc4cccc(c43)C2C1 (centres undefined),-9.93
7,CC#CCC(C)[C@H](O)/C=C/[C@@H]1[C@H]2C/C(=C/CCCC(=O)O)C[C@H]2C[C@H]1O (some centres undefined),3.04
8,C/C=C(/CC[C@@H](C)[C@H]1CC[C@H]2C3=CC[C@H]4[C@H](C)[C@@H](O)CC[C@]4(C)[C@H]3CC[C@]12C)C(C)C,-3.6
9,C=C[C@]1(C)C[C@@H](OC(=O)CSCCN(CC)CC)[C@]2(C)[C@H](C)CC[C@]3(CCC(=O)[C@H]32)[C@@H](C)[C@@H]1O,-2.75
10,CN1CCCC(CN2c3ccccc3Sc3ccccc32)C1 (centres undefined),-10
11,CCC(=O)OCC(=O)[C@@]1(OC(=O)CC)[C@H](C)C[C@H]2[C@@H]3CCC4=CC(=O)C=C[C@]4(C)[C@@]3(F)[C@@H](O)C[C@@]21C,-8.08
12,O=C(CCCN1CCC(C(=O)c2ccc(F)cc2)CC1)c1ccc(F)cc1,-7.33
13,CNC(C)CCC=C(C)C (centres undefined),-2.63
14,CCCCCCCCCCCCCCCC(=O)O[C@@H]1CC(C)=C(/C=C/C(C)=C/C=C/C(C)=C/C=C/C=C(C)/C=C/C=C(C)/C=C/C2=C(C)C[C@@H](OC(=O)CCCCCCCCCCCCCCC)CC2(C)C)C(C)(C)C1,-0.596
